This is part of a sample that, as a whole, favours compounds with a hit. Of some 83,000 tested, about 20% had one in any assay.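 48-hour exposure, single concentration, 96-well plates; percent growth endpoint where 0 means no net growth. Active: below 10.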 A number with no mark means an inactive call. Calls of active or inactive are those of the source.
Key:
Assay in all cases: NCI-60 one-dose screen, 48 h (100 = growth as untreated, 0 = no growth, -100 = all killed)
Details in all cases: 10 µM unless noted
[1] = system: SK-MEL-2 melanoma
[2] = system: EKVX NSCLC
[3] = system: SN12C renal
[4] = system: UO-31 renal
[5] = system: TK-10 renal
[6] = system: ACHN renal
[7] = system: CAKI-1 renal
[8] = system: A498 renal
[9] = system: CCRF-CEM leukemia

Compound	growth [1]	growth [2]	growth [3]	growth [4]	growth [5]	growth [6]	growth [7]	growth [8]	growth [9]
COc1ccccc1CNCCCN1C(=O)c2ccc3c4c(ccc(c24)C1=O)C(=O)N(CCCNCCCCN)C3=O	-67.9% (active)	8.85% (active)	-39.3% (active)	11.2%	-1.84% (active)	7.77% (active)	33.7%	-52% (active)	–
COc1ccc(-c2csc(C3=C(O)CN(C(C)C)C3=N)n2)cc1OC	133%	94.3%	97.4%	3.91% (active)	94.4%	103%	82.1%	89.6%	–
Clc1cccc(Cl)c1/C=C/c1cc(/C=C/c2c(Cl)cccc2Cl)[nH]n1	32.4%	42%	40.4%	51%	52.2%	48.9%	30.1%	19%	–
CCCCCS(=O)(=O)Nc1ccc(C(=O)O)cc1	93%	100%	101%	97.9%	92.1%	104%	102%	104%	–
CC(=O)OC[C@H]1OC(Sc2sc(C(=O)c3ccc(Br)cc3)c(N)c2-c2nc3ccccc3s2)[C@H](OC(C)=O)[C@@H](OC(C)=O)[C@@H]1OC(C)=O (stereo partly drawn)	107%	72.7%	33%	64.6%	111%	54.9%	63.8%	87.8%	44.1%
COc1cc(N=Nc2ccc(N)cc2)c(OC)cc1N=Nc1ccccc1.[Cl][Zn][Cl]	112%	103%	102%	53.1%	140%	91.1%	75.1%	116%	106%
COc1cc(/C=C/C(=O)c2ccc(Nc3nc(Nc4ccc(F)cc4)nc(Nc4ccc(Cl)cc4)n3)cc2)cc(OC)c1OC	62.6%	74.1%	70.1%	42.4%	73.9%	78.1%	124%	79.8%	–
COc1ccc(/C=C/c2c(C(=O)/C=C/c3cccs3)c(C)nc3ccccc23)cc1	89.6%	84.8%	79.1%	56.4%	116%	82.2%	57.2%	53.3%	64.5%
CCOC(=O)C/C(C)=N\NC(=O)c1ccncc1	120%	89.6%	99.9%	101%	95.8%	103%	52.4%	96.8%	99.7%
Nc1nc(N)c2c(n1)NC(c1ccccc1)C1CCc3ccccc3C1=N2 (stereo not drawn)	86.6%	39.2%	66%	55.9%	36%	39.3%	34.1%	42.5%	–
COc1ccc(C2=Nc3c(N)ncnc3NC(c3ccc4c(c3)OCO4)C2)cc1 (stereo not drawn)	57.6%	82.1%	102%	79.4%	107%	83.6%	90%	97.5%	–
CCN(CC)CCCCCCNc1cc(OC)c(Cl)c2cccnc12	92.4%	85.6%	67.7%	51.8%	85.3%	82.5%	84.6%	45.3%	84.7%
CC1(c2ccccc2)NC(=O)N(NC(=O)CSc2nc(-c3cccs3)nc3ccccc23)C1=O (stereo not drawn)	89.8%	93%	100%	-6.98% (active)	113%	91.5%	72.3%	71.4%	–
Cc1c(O)cc(-c2cnc(N/N=C\c3ccc(Cl)cc3)s2)c(O)c1C	101%	64.3%	87.5%	75.5%	120%	100%	92%	103%	–
COc1cc(N2C(=O)c3nccnc3C2=O)cc(OC)c1OC	95.5%	104%	94.1%	87.5%	100%	112%	97.3%	87.2%	100%
O=C(COc1ccc(/C=C2\Oc3ccccc3C2=O)cc1)Nc1nc2c(s1)CCCC2	84%	26.4%	46%	-59.9% (active)	79.7%	65.5%	-98.4% (active)	110%	–
O=C(NCCCNc1cc(-c2cn(-c3ccccc3)nc2-c2cccc(O)c2)ccn1)c1ccccc1	26.8%	47.6%	61.1%	22.6%	67.3%	45.8%	37.3%	31.1%	36.6%
O=C(O)CN1C(=O)CCC1=O	118%	95.4%	102%	102%	107%	96%	102%	97.4%	–
Oc1c(CN2CCCC2)cc(COCc2ccc(Br)cc2)c2cccnc12	-18% (active)	27.5%	12%	-13.9% (active)	7.24% (active)	0.47% (active)	1.4% (active)	-1.12% (active)	–
Fc1cnc(NC2CC2)nc1-c1cnc2ccc(N3CCOCC3)cn12	-34.1% (active)	-19.5% (active)	8.74% (active)	7.85% (active)	6.32% (active)	3.03% (active)	4.17% (active)	-29.5% (active)	6.3% (active)
CCOc1c(C#N)nnc2c(C#N)c(NC(=O)c3ccccc3)nn12	112%	93.8%	100%	86.3%	116%	98.4%	93.7%	93.4%	102%
c1ccc(Nc2nc(-c3ccccn3)cs2)nc1	27.6%	30.7%	13.4%	0.382% (active)	37%	1.7% (active)	-13.3% (active)	28.3%	–
N#Cc1c(-c2ccccc2)cc(-c2ccc(Nc3nc(Nc4ccc(F)cc4)nc(Nc4ccc(F)cc4)n3)cc2)nc1N	79.7%	88.9%	90.3%	90.4%	94%	107%	99.8%	91.7%	–
O=Cc1c[nH]c2ccc(-c3csc4ccccc34)cc12	110%	55.9%	75.2%	42.9%	60.6%	63.7%	39.7%	43.5%	–
COc1ccc(-c2nc(SCCC(C)C)nc(N/N=C\c3cccc([N+](=O)[O-])c3)c2C#N)cc1	80.4%	40.9%	35.5%	7.32% (active)	42.5%	15.8%	22.6%	41.2%	45.8%
CCCCc1ccc(Nc2ccc(Nc3ccc(CCCC)cc3S(=O)(=O)O)c3c2C(=O)c2ccccc2C3=O)c(S(=O)(=O)O)c1	67.1%	83.3%	91%	66.5%	114%	94.5%	95.6%	119%	80.9%
Cc1ccc(Nc2nc(N)nc(CSCC(=O)NN)n2)cc1	109%	102%	94.6%	88.2%	115%	101%	89.8%	77.7%	–
CC(C)(C)n1cc(-c2ccnc(NCCCNS(=O)(=O)c3ccccc3)c2)c(-c2ccccc2)n1	98.7%	70.7%	78.2%	59%	94.1%	97.2%	80.9%	39.7%	42.6%
NS(=O)(=O)c1cnccc1Oc1cccc2cccnc12	107%	97.1%	99.4%	78.3%	107%	102%	111%	99.1%	–
Cn1cc2c(c1)-c1nc(Nc3ccccc3)ncc1CC2	73.6%	54.6%	64.8%	46.2%	61.9%	47.8%	48.8%	6.32% (active)	61.2%

Source: PubChem BioAssay (NCI)
